Source: the supplement of paper PMC10338343
± gives the standard deviation. In all, about 8,200 sequences were measured (“pre-steady-state target cleavage rate”: median about 0.024, highest 2% from about 1.3 on). What follows is part of a selection rich in the highest values, with near analogues and random picks from the rest.

Test system: MIWI (PIWIL1) piRISC loaded with L1MC piRNA (30 nt)
Test: pre-steady-state target cleavage rate (min^-1); MIWI and MILI are mouse PIWI proteins and EfPiwi is from a freshwater sponge; tags in brackets are library labels; higher = faster piRNA-guided slicing of the target
Conditions: guide: L1MC piRNA 5'p-UAACUAAAUACUAUGCAAGCUGUAGGUCCU
Description: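 Cleave-'n-Seq: a library of target RNAs (target site embedded in constant flanks, ACAGCATTCCGCGTTAGTGATATCCG... 5' flank; DNA-blocked outside the site) at 0.1 nM was incubated with 1 nM active mouse MILI or MIWI piRISC (synthetic 5'-monophosphorylated piRNA guide) with or without 500 nM mouse GTSF1 at 33 °C for 1 min to 16 h. Uncleaved targets were sequenced and normalised to non-target controls, and the pooled three trials were fitted to a burst-and-steady-state model to give the pre-steady-state cleavage rate (min^-1; k3 is constrained to at most 1e-4). Sequence is the target site only; target names encode pairing extent (gX:gY) and contiguous / 1-mismatch / 2-mismatch / bulge geometry. Fits with R² ≤ 0 are excluded.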

[1] = auxiliary factor: 500 nM mouse GTSF1
[2] = auxiliary factor: none (no GTSF1)

Row | Sequence | pre-steady-state target cleavage rate [1] | pre-steady-state target cleavage rate [2]
1 | UGGACCUACAGCUCUGCAUAGUAUUUAGUUA | 1.56 ± 0.11 | 0.0566 ± 0.014
2 | UCGACCUACAGCUUGCAUAGUAUUUAGUAA | 1.15 ± 0.061 | 0.0683 ± 0.014
3 | UCCUCGUACAGCUUGCAUAGUAUUUAGUUA | 1.46 ± 0.043 | 0.0602 ± 0.01
4 | UCCCCCUACAGCUUGCAUAGUAUUUAGUUA | 1.28 ± 0.039 | 0.0819 ± 0.014
5 | UCGAGCCUACAGCUUGCAUAGUAUUUAGUUA | 1.46 ± 0.074 | 0.0844 ± 0.016
6 | AGGAGCUACACCUUGCAUAGUAUUUAGUUA | 1.36 ± 0.044 | 0.0609 ± 0.012
7 | AGGACCUUCAGCUUCCAUAGUAUUUAGUUA | 0.101 ± 0.023 | 0.00546 ± 0.0024
8 | AGGACCUACAGCGUUGCAUAGUAUUUAGUUA | 1.21 ± 0.086 | 0.0748 ± 0.015
9 | UCGACCUACAGCUUGGUUAGUAUUUAGUUA | 1.42 ± 0.058 | 0.00908 ± 0.0026
10 | UCCUGGAACAGGUUGCAUAGUAUUUAGAAA | 0.362 ± 0.043 | 
11 | UGGACCUACAGCUUGCAUAGUAUGUAGUUA | 0.332 ± 0.041 | 0.0171 ± 0.0041
12 | UCCACGUACAGCUUGCUUAGUAUUUAGUUA | 1.31 ± 0.058 | 0.0408 ± 0.0091
13 | UCCACCUACAGCUUGCAUAGUAUUCUAGUUA | 0.633 ± 0.067 | 0.0214 ± 0.0052
14 | UCCUGCUACAGCUUGCAUAUAUUUAGUUA | 0.408 ± 0.045 | 0.00397 ± 0.0033
15 | AGGACCUAGUGCUUGCAUAGUAUUUAGUAA | 0.457 ± 0.051 | 0.0314 ± 0.0063
16 | UCCACUUACAGCUUGCAUAGUAUUUAGUUA | 1.17 ± 0.034 | 0.0668 ± 0.0094
17 | UGGACCUCACAGCUUGCAUAGUAUUUAGUUA | 1.46 ± 0.084 | 0.0711 ± 0.014
18 | AGGAGGUACAGCUUGCAUAGUAUUUAGUUA | 1.5 ± 0.072 | 0.0721 ± 0.011
19 | UGGAGCAACAGCUUGCAUAGUAUUUAGUUA | 1.39 ± 0.044 | 0.0851 ± 0.016
20 | UCCUGGAACAGCUUGCAUGUAUUUAGUUA | 0.103 ± 0.015 | 0.00591 ± 0.0032
21 | UCGACCUACAGCUUGCAUAGUAUUAAGAUA | 0.248 ± 0.029 | 0.00627 ± 0.0027

Row | Sequence | pre-steady-state target cleavage rate [1] | pre-steady-state target cleavage rate [2]
22 | UCCUCCUACAGCUUGCAUAGUAAUUAGUAA | 0.347 ± 0.039 | 0.0074 ± 0.0022
23 | UCGACCUGCAGCUUGCAUAGUAUUUAGUUA | 1.41 ± 0.072 | 0.0674 ± 0.013
24 | UCGACCUACAGCUUGGAUAGUAUUUAGUUA | 1.72 ± 0.055 | 0.0599 ± 0.01
25 | AGGAGCUACAGCUUGGAUAGUAUUUAGUUA | 1.17 ± 0.081 | 0.0558 ± 0.0094
26 | AGGUGGUACAGCUUGCAUAGUAUUUAGAAA | 0.19 ± 0.044 | 0.00559 ± 0.0016
27 | UCGACCUACAGCUUGCAUAGUUAAUUCAAA | 0.538 ± 0.15 | 
28 | AGGACCUACAGCUUGAAUAGUAUUUAGUUA | 1.44 ± 0.059 | 0.0532 ± 0.01
29 | UCGUGCUACAGCUUGCAUAGUAUUUAGUUA | 1.38 ± 0.059 | 0.0704 ± 0.012
30 | AGGACCCUACAGCUUGCAUAGUAUUUAGUUA | 1.24 ± 0.083 | 0.0716 ± 0.012
31 | AGGACCUCAGCUUGCAUAGUAUUUAGUUA | 1.34 ± 0.077 | 0.0984 ± 0.019
32 | UCCUGGAUCAGCUUGCAUACUAUUUUCAAA | 0.00597 ± 0.0043 | 
33 | UCCACCAACUGCUUGCAUAGUAUUUAGUUA | 0.828 ± 0.036 | 0.0532 ± 0.0097
34 | UCCUGCUACAGCUUGCAAAGUAUUUAGUUA | 0.619 ± 0.037 | 0.03 ± 0.0055
35 | UCCUGGAACAGCUUGCAUAGUAUUAUCUUA | 0.141 ± 0.028 | 0.00408 ± 0.0029
36 | UGUACCUACAGCUUGCAUAGUAUUUAGUUA | 1.34 ± 0.049 | 0.0875 ± 0.013
37 | UCCUGGAAGAGCUUGCUUAGUAUUUAGUUA | 0.761 ± 0.051 | 0.0227 ± 0.0089
38 | UCCACCUACAGCUUGCUUAGUAUUAAGUUA | 0.31 ± 0.03 | 0.00763 ± 0.0016
39 | UCCUGGAACAGCUUGCAAUGUAUUUAGUAA | 0.146 ± 0.018 | 0.00598 ± 0.003
40 | UCCACCUACAGCUUGCAUAGUAUUUAGUUA [g2:g27:cont:t1A] | 0.987 ± 0.051 | 0.0744 ± 0.015
41 | UGAGACCUACAGCUUGCAUAGUAUUUAGUUA | 1.49 ± 0.1 | 0.0826 ± 0.015
42 | UCCUGGAUCAGCUUGCAUACUAUUAAGUUA | 0.101 ± 0.015 | 0.00664 ± 0.0024

Row | Sequence | pre-steady-state target cleavage rate [1] | pre-steady-state target cleavage rate [2]
43 | UCCUGGAACAGCUUGCAUACAAUUUAGUAA | 0.0102 ± 0.0056 | 
44 | UCCACCUACAGCUUCGCAUAGUAUUUAGUUA | 0.911 ± 0.056 | 0.0118 ± 0.0027
45 | UGGACCUACAGCUUGCAUAGUAUUUCAGUUA | 0.468 ± 0.06 | 0.0318 ± 0.0065
46 | UCCUGGAUGACUUGCAUAGUAUUUAGUUA | 0.412 ± 0.03 | 0.0206 ± 0.0053
47 | AGGACCAACAGCUUCCAUAGUAUUUAGUUA | 0.0962 ± 0.019 | 0.00538 ± 0.0017
48 | UCCUGGAUGAGCUUGCUUAGUUUUUAGUUA | 0.0242 ± 0.0064 | 0.00971 ± 0.0022
49 | AUGACCUACAGCUUGCAUAGUAUUUAGUUA | 1.06 ± 0.03 | 0.0859 ± 0.013
50 | AGGACCUACAGCUUGCUAUAGUAUUUAGUUA | 0.137 ± 0.037 | 
51 | UCCUGCAACAGCUUGCAUAGUAUUUAGUAA | 1.22 ± 0.083 | 0.0736 ± 0.021
52 | UCCUGGUACACCUUGCAUAGUAUUUAGUAA | 0.334 ± 0.078 | 0.0104 ± 0.0044
53 | UCCACCUACAGCUUGCAUAGUAUUUAGUUUA | 0.907 ± 0.047 | 0.0632 ± 0.014
54 | AGGUGGUACAGCUUGCAUAGUAUUUAGUAA | 0.645 ± 0.065 | 0.04 ± 0.0068
55 | UGGACCUAACAGCUUGCAUAGUAUUUAGUUA | 1.33 ± 0.061 | 0.0609 ± 0.01
56 | UCCUCCUACAGCUUGAUAGUAUUUAGUUA | 0.824 ± 0.05 | 0.00583 ± 0.0021
57 | UGCACCUACAGCUUGCUUAGUAUUUAGUUA | 1.25 ± 0.092 | 0.031 ± 0.0064
58 | UGGACGUAGAGCUUGCAUAGUAUUUAGUUA | 1.29 ± 0.083 | 0.043 ± 0.0093
59 | UCCUCCUACAGCAUGCAUAGUAUUUAGUUA | 1.2 ± 0.051 | 0.0219 ± 0.0048
60 | UCCUCCUACAGCUUGCAAAGUAUUUAGUUA | 1.14 ± 0.039 | 0.0317 ± 0.0066
61 | UGGACCUAGAGCUUGCUUAGUAUUUAGUUA | 1.18 ± 0.095 | 0.0321 ± 0.0069
